# “And” between values parts separate entries of the source, which are not always exact repeats. Equal entries are not always repeated. Among all 5,500 compounds or so, about 2,000 (36%) were called active. Inconclusive results (about 18%) are left out. This is one part of the list. Values without a mark were called inactive. Rule as the data show it: active = normalized growth mostly below about 0.91 (no sharp cut-off); inconclusive = no clear call, values can overlap the other calls; inactive = mostly above about 0.92.
# Experiment: chemical genetic growth profiling, strain panel (AID 1159580);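 also: tested at 20 µM; growth read once vehicle control cultures reached saturation at 30 °C; 1 = growth at the plate median or of vehicle wells; lower values mean less growth of the strain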
# Details: S. cerevisiae deletion strains, growth OD
compound,measurement,setting,value
COC(=O)C(C)c1ccc(C(=O)c2cccs2)cc1 (stereo unspecified),normalized growth,"locus YAL013W, strain DEP1, active compounds read low",0.998
same,normalized growth,"locus YAL021C, strain ccr4, active compounds read low",1.01
same,normalized growth,"locus YAL026C, strain drs2, active compounds read low",0.988
same,normalized growth,"locus YAL030W, strain snc1, active compounds read low",1.01
same,normalized growth,"locus YBL061C, strain skt5, active compounds read low",1.01
same,normalized growth,"locus YBR009C, strain hhf1, active compounds read low",1
same,normalized growth,"locus YBR021W, strain FUR4, active compounds read low",0.971
same,normalized growth,"locus YBR023C, strain chs3, active compounds read low",1.01
same,normalized growth,"locus YBR171W, strain sec66, active compounds read low",1.01
same,normalized growth,"locus YBR229C, strain ROT2, active compounds read low",0.998
same,normalized growth,"locus YBR231C, strain swc5, active compounds read low",1.02
same,normalized growth,"locus YBR279W, strain paf1, active compounds read low",1
same,normalized growth,"locus YCL011C, strain gbp2, active compounds read low",1
same,normalized growth,"locus YCL016C, strain dcc1, active compounds read low",1
same,normalized growth,"locus YCL029C, strain bik1, active compounds read low",0.96
same,normalized growth,"locus YCL061C, strain MRC1, active compounds read low",1.01
same,normalized growth,"locus YCL069W, strain vba3, active compounds read low",1.01
same,normalized growth,"locus YCR088W, strain abp1, active compounds read low",1
same,normalized growth,"locus YDL005C, strain med2, active compounds read low",1.01
same,normalized growth,"locus YDL035C, strain GPR1, active compounds read low",0.957
same,normalized growth,"locus YDL040C, strain nat1, active compounds read low",1.01
same,normalized growth,"locus YDL074C, strain BRE1, active compounds read low",0.981
same,normalized growth,"locus YDL101C, strain DUN1, active compounds read low",1.01
same,normalized growth,"locus YDL134C, strain PPH21, active compounds read low",0.996
same,normalized growth,"locus YDL185W, strain tfp1, active compounds read low",0.939
same,normalized growth,"locus YDL192W, strain arf1, active compounds read low",0.951
same,normalized growth,"locus YDR001C, strain nth1, active compounds read low",1.02
same,normalized growth,"locus YDR069C, strain doa4, active compounds read low",1.02
same,normalized growth,"locus YDR101C, strain arx1, active compounds read low",0.975
same,normalized growth,"locus YDR137W, strain rgp1, active compounds read low",1
same,normalized growth,"locus YDR150W, strain NUM1, active compounds read low",0.985
same,normalized growth,"locus YDR159W, strain sac3, active compounds read low",1.02
same,normalized growth,"locus YDR162C, strain NBP2, active compounds read low",0.998
same,normalized growth,"locus YDR195W, strain ref2",0.993
same,normalized growth,"locus YDR297W, strain sur2, active compounds read low",1.01
same,normalized growth,"locus YDR318W, strain mcm21, active compounds read low",0.907 (active)
same,normalized growth,"locus YDR334W, strain swr1, active compounds read low",1.01
same,normalized growth,"locus YDR335W, strain msn5, active compounds read low",0.997
same,normalized growth,"locus YDR388W, active compounds read low",0.973
same,normalized growth,"locus YDR392W, strain spt3, active compounds read low",0.999
same,normalized growth,"locus YDR502C, strain sam2, active compounds read low",0.959
same,normalized growth,"locus YEL003W, strain gim4, active compounds read low",1.01
same,normalized growth,"locus YEL037C, strain rad23, active compounds read low",1
same,normalized growth,"locus YEL061C, strain CIN8 (second series), active compounds read low",1.01
same,normalized growth,"locus YEL061C, strain CIN8, active compounds read low",0.991
same,normalized growth,"locus YER015W, strain faa2, active compounds read low",1.01
same,normalized growth,"locus YER016W, strain bim1, active compounds read low",1
same,normalized growth,"locus YER110C, active compounds read low",0.955
same,normalized growth,"locus YER111C, strain swi4, active compounds read low",1.01
same,normalized growth,"locus YER155C, strain BEM2 (second series), active compounds read low",1.01
same,normalized growth,"locus YER155C, strain BEM2, active compounds read low",0.997
same,normalized growth,"locus YER167W, strain BCK2, active compounds read low",0.956
same,normalized growth,"locus YFR010W, strain ubp6, active compounds read low",1.01
same,normalized growth,"locus YGL078C, strain dbp3, active compounds read low",0.968
same,normalized growth,"locus YGL086W, strain mad1, active compounds read low",0.92 (active)
same,normalized growth,"locus YGL167C, strain pmr1, active compounds read low",1.01
same,normalized growth,"locus YGL173C, strain kem1, active compounds read low",1.02
same,normalized growth,"locus YGL227W, strain vid30, active compounds read low",1.01
same,normalized growth,"locus YGL240W, strain doc1, active compounds read low",1
same,normalized growth,"locus YGL248W, strain PDE1, active compounds read low",0.998
same,normalized growth,"locus YGL253W, strain hxk2, active compounds read low",1
same,normalized growth,"locus YGR078C, strain PAC10, active compounds read low",0.995
same,normalized growth,"locus YGR135W, strain pre9, active compounds read low",0.946
same,normalized growth,"locus YGR229C, strain SMI1, active compounds read low",0.96
same,normalized growth,"locus YGR252W, strain gcn5, active compounds read low",0.934
same,normalized growth,"locus YHR013C, strain ard1, active compounds read low",1.01
same,normalized growth,"locus YHR027C, strain rpn1, active compounds read low",1.01
same,normalized growth,"locus YHR030C, strain SLT2, active compounds read low",0.991 and 0.936
same,normalized growth,"locus YHR079C, strain IRE1 (second series), active compounds read low",0.968
same,normalized growth,"locus YHR079C, strain IRE1, active compounds read low",0.949
same,normalized growth,"locus YHR094C, strain hxt1, active compounds read low",0.947
same,normalized growth,"locus YHR129C, strain ARP1, active compounds read low",0.999
same,normalized growth,"locus YHR142W, strain chs7, active compounds read low",0.991
same,normalized growth,"locus YHR200W, strain rpn10, active compounds read low",0.954
same,normalized growth,"locus YIL066C, strain RNR3, active compounds read low",0.977
same,normalized growth,"locus YIL073C, strain SPO22, active compounds read low",0.851
same,normalized growth,"locus YIR030C, strain dcg1, active compounds read low",0.957
same,normalized growth,"locus YJL092W, strain hpr5, active compounds read low",1
same,normalized growth,"locus YJL095W, strain BCK1 (second series), active compounds read low",1.01
same,normalized growth,"locus YJL095W, strain BCK1, active compounds read low",1.01 and 0.972
same,normalized growth,"locus YJL115W, strain asf1, active compounds read low",1.03
same,normalized growth,"locus YJL129C, strain trk1, active compounds read low",1.04
same,normalized growth,"locus YJL134W, strain LCB3, active compounds read low",0.991
same,normalized growth,"locus YJL154C, strain vps35, active compounds read low",1
same,normalized growth,"locus YJL164C, strain tpk1, active compounds read low",0.998
same,normalized growth,"locus YJL166W, strain qcr8, active compounds read low",1
same,normalized growth,"locus YJL168C, strain set2, active compounds read low",0.973
same,normalized growth,"locus YJL187C, strain SWE1 (second series), active compounds read low",1
same,normalized growth,"locus YJL187C, strain SWE1, active compounds read low",1.01
same,normalized growth,"locus YJR043C, strain POL32, active compounds read low",0.972
same,normalized growth,"locus YJR066W, strain TOR1, active compounds read low",0.982

# From PubChem BioAssay AID1159580 (chemical genetic matrix, 2015)
